# Only some compounds are listed: those with a hit (about 10% of all), similar ones and a draw of the others.
# MCF10A rereplic: inducers of DNA re-replication in MCF 10A breast cells. MCF 10A DNA re-replication, Hoechst nuclear intensity, 48 h. Potency, µM (highest dose often 46.1 µM), for the others: at the top dose activity, positive = re-replication, hits mostly activators. 350,000 tested, 2.9% active; note: % of control where 0% means no effect; nearly all actives have a fitted effect of over 50% in size
# Gal4-VP16 FLuc: inhibits Gal4-VP16 luciferase reporter, ROR gamma counter-screen. 310,000 tested, 3.5% active. AID 2546. Potency, µM (series often up to 53.6 µM), for inactives: at the top dose activity, negative = inhibition, hits mostly inhibitors. Drosophila S2 Gal4-VP16 UAS-luciferase, luminescence, 20 h;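 note: Gal4-VP16 expression switched on by copper sulfate through the metallothionein promoter; % is set by controls: 0 for no effect and ±100 for the full control effect; nearly all actives have a fitted effect of over 50% in size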
# RORg inh: ROR gamma (mouse) transcription inhibition; Drosophila S2 Gal4-RORgamma UAS-luciferase reporter, 20 h; Potency, µM (titrated, usually from 53.6 µM), for inactives: at the top dose activity change, negative = inhibition, most hits filed as inhibitors; 310,000 tested, 5.4% active; P51450; note: % is set by controls: 0 for no effect and ±100 for the full control effect; nearly all actives have a fitted effect of over 60% in size
# Target sequence (P51450 whole entry, looked up, the tested form may be a part): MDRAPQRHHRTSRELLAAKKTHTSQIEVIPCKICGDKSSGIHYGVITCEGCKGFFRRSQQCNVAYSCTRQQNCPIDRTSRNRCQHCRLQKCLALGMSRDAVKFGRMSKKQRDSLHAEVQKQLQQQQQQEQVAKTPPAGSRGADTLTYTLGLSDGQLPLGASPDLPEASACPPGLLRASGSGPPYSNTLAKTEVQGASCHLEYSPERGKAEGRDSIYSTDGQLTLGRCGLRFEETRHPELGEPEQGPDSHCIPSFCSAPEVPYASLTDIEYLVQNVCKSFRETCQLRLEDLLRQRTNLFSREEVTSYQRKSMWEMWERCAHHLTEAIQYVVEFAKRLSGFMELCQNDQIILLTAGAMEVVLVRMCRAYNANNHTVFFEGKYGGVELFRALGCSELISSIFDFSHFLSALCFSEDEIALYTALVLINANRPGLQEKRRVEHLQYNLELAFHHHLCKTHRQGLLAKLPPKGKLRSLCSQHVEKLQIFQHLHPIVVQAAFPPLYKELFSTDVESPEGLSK
#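 Luciferase reporter read in Schneider cells carrying Gal4-RORγ (mouse) and UAS-Photinus luciferase; cells given compound 1 h before 700 uM copper sulfate induction, then incubated 20 h at ambient temperature.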
# ELG1 DNA repair: blocks ELG1-dependent DNA repair in HEK293T cells | Potency, µM (titrated, usually from 46.1 µM), without a hit: top-dose activity change, negative = inhibition, hits mostly inhibitors | 330,000 tested, 2.3% active | HEK293T ELG1-luciferase reporter, luminescence, 16 h; DNA damage induced by 5-fluorouridine; note: % is set by controls: 0 for no effect and ±100 for the full control effect; nearly all actives have a fitted effect of over 55% in size
#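 HEK293T cells expressing luciferase-tagged ELG1 (2,000/well) received 5-Fluorouridine plus compound or DMSO for 16 hr at 37 °C. Luciferase was read by ONE-Glo luminescence after 30 min at room temperature.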
# SW480 rereplic: DNA re-replication induction in SW480 cells. SW480 DNA re-replication, Hoechst DNA content imaging, 48 h. Potency, µM (doses to about 46.1 µM), inactives show at the highest dose re-replication activation, actives largely listed as activators. 340,000 tested, 1.8% active; note: % of control where 0% means no effect; nearly all actives have a fitted effect of over 55% in size
#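 Cells (250 per well) received 23 nL compound or DMSO by pin tool and were kept 48 hr at 37 C, 5% CO2. Nuclei were then stained with Hoechst for 40 min and scanned for DNA content.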
# ELG1 FLuc counter: luciferase inhibition in cell-free luciferin readout for ELG1 hits. cell-free firefly luciferase luminescence counter-screen, ViewLux. shares compounds with ELG1 DNA repair. Potency, µM (doses to about 46.1 µM), inactives show at the top dose activity change, negative = inhibition, hits mostly inhibitors. 350 tested, 3% active; note: % is set by controls: 0 for no effect and ±100 for the full control effect
# ELG1 Luc conf: confirmation of human ELG1-dependent DNA repair inhibitors. shares compounds with ELG1 DNA repair. HEK293T ELG1-luciferase levels, luminescence; cells co-treated with 5-fluorouridine. Potency, µM (titrated, usually from 46.1 µM), without a hit: top-dose activity change, negative = inhibition, hits mostly inhibitors. 670 tested, 68% active. AID 624248; note: % is set by controls: 0 for no effect and ±100 for the full control effect; nearly all actives have a fitted effect of over 55% in size
# ELG1-Luc MMS: MMS-stimulated human ELG1 repair inhibition, confirmed. shares compounds with ELG1 DNA repair. HEK293T luciferase-tagged ELG1 level, MMS stimulated. Potency, µM (top dose mostly 46.1 µM), without a hit: at the top dose activity change, negative = inhibition, usual class: inhibitors. 670 tested, 53% active. AID 624249; note: % is set by controls: 0 for no effect and ±100 for the full control effect; nearly all actives have a fitted effect of over 60% in size
# ELG1 5-FU: confirmation of ELG1 repair inhibitors: viability with 5FU. cell viability with 5-FU, ELG1-dependent repair. Potency, µM (series often up to 46.1 µM), for inactives: top-dose activity change, negative = viability loss, most hits filed as cytotoxic. shares compounds with ELG1 DNA repair. AID 624250. 670 tested, under 10 active;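 note: ELG1-luc HEK293T cells cotreated with 5-fluorouridine at 10 µM final; viability measured 16 h after compound addition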
# ELG1 MMS cell: confirmation of ELG1 repair inhibitors: viability with MMS; shares compounds with ELG1 DNA repair; 670 tested, 33% active; AID 624251; Cell viability with MMS, ELG1-dependent DNA repair; Potency, µM (top dose mostly 46.1 µM), inactives show top-dose activity change, negative = viability loss, actives largely listed as cytotoxic;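 note: ELG1-luc HEK293T cells co-treated with 10 µM MMS; viability read 16 h after compound addition; % is set by controls: 0 for no effect and ±100 for the full control effect; nearly all actives have a fitted effect of over 60% in size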
# Cell viab unstim: counter-screen for ELG1 repair inhibitors: unstimulated cell viability; shares compounds with ELG1 DNA repair; cell viability counter-screen, unstimulated, luminescence; Potency, µM (top dose mostly 45.9 µM), inactives show at the highest dose activity change, negative = loss of viability, hits mostly cytotoxic; 900 tested, 8% active; AID 624252;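 note: compound exposure lasted 16 hours before reading; % is set by controls: 0 for no effect and ±100 for the full control effect; nearly all actives have a fitted effect of over 55% in size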
# FLuc enzyme: inhibits purified firefly luciferase, counter-screen for ELG1 hits. shares compounds with ELG1 DNA repair. purified firefly luciferase, luminescence counter-screen. Potency, µM (doses to about 57.5 µM), without a hit: at the top dose activity, negative = inhibition, hits mostly inhibitors. 350 tested, 10% active; note: % is set by controls: 0 for no effect and ±100 for the full control effect
# Numbers without * were called inactive; ? = inconclusive; / = no result given; [ ] = remark or other dose. Calls come from the whole dose curve; as a rule, active = well fitted curve in the direction sought with a large enough effect; inconclusive = small, poorly fitted or top-dose-only effect, or another doubt; inactive = no such curve, though single readings can be large; an effect the other way counts as inactive or inconclusive. Potency is the fitted concentration of half-maximal effect.
SMILES,MCF10A rereplic,Gal4-VP16 FLuc,RORg inh,ELG1 DNA repair,SW480 rereplic,ELG1 FLuc counter,ELG1 Luc conf,ELG1-Luc MMS,ELG1 5-FU,ELG1 MMS cell,Cell viab unstim,FLuc enzyme
OCC1OC(c2ccccc2)C=CC1Oc1cc(Cl)cc(Cl)c1 (configuration not stated),/,0%[10 µM],13%[10 µM],/,/,/,/,/,/,/,/,/
Cc1ccccc1NS(=O)(=O)c1cccc2nsnc12,-21%,4%,3%,-1%,3%,/,/,/,/,/,/,/
COc1ccc(C(=O)Nc2ccc(S(=O)(=O)N3CCOCC3)cc2)cc1OC,-2%,0%,-4%,-2%,-38%,/,/,/,/,/,/,/
O=C(CSc1ncccc1C(=O)O)c1ccccc1F,7%,-7%,42%,?,4%,/,/,/,/,/,/,/
Cc1ccccc1-c1nnc(SCC(=O)Nc2cccnc2Cl)o1,-18%,/,/,?,-8%,/,/,/,/,/,25µM*,/
Nc1ccc2nc(NC(=O)C3CCCCC3)sc2c1,4%,-14%,-14%,?,-17%,/,/,/,/,/,/,/
COc1cccc(-c2cc(NCc3cccs3)ncn2)c1,/,10%,-32%,/,/,67%,/,/,/,/,-3%,3.7µM*
COc1cc(C2C(C#N)=C(N)Oc3c2ccc2ccccc32)ccc1OCC(=O)Nc1ccc(C)cc1 (configuration not stated),?,-2%,-5%[10 µM],?,9%,/,/,/,/,/,/,/
O=S(=O)(c1c(Cl)cc(Br)cc1Cl)N1CCN(C(=S)NC2CC2)CC1,?,/,/,4.1µM*,0%,/,4µM*,16µM*,?,14µM*,-12%,/
CC1=C(C(=O)OCc2ccc3c(c2)OCO3)C(c2ccc(F)cc2)NC(=O)N1 (configuration not stated),2%,-7%,15%,1.3µM*,-1%,?,0.89µM*,4.5µM*,-1%,?,?,-7%
O=C1CCC/C1=c1\s/c(=C\c2cccnc2)c(=O)n1-c1ccccc1,8%,0%,-5%,13µM*,1%,-6%,8.9µM*,?,9%,-9%,-17%,-4%
O=C(NC(=S)NCc1ccncc1)c1ccccc1,2%,-2%,2%,-1%,-5%,/,/,/,/,/,/,/
O=c1c(-c2ccc(F)cc2)coc2c3c(ccc12)OCCO3,8%,11%,22%,?,-3%,123%,/,/,/,/,?,?
Nc1c(-c2ccccc2)nc(Cl)nc1-c1ccccc1,10%,2%,14%,-4%,1%,/,/,/,/,/,/,/
CCc1ccccc1-n1c(-c2ccncc2)n[nH]c1=S,5%,?,?,?,-3%,/,/,/,/,/,/,/
CCOC(=O)C1CCN(c2cc3c(cc2NC(=O)c2ccccc2Br)n(C)c(=O)n3C)CC1,2%,-7%,4%,9.2µM*,-22%,0%,7.9µM*,?,?,7%,-1%,0%
CCOC(=O)/C(=N\Nc1ccc(OC)cc1)c1csc(Nc2ccccc2)n1,?,?,?,16µM*,-3%,/,/,/,/,/,/,/
NC(=O)CC(NC(=O)c1ccccc1)c1ccc(NCc2ccccc2)c([N+](=O)[O-])c1 (configuration not stated),9%,6%,8%,-10%,0%,/,/,/,/,/,/,/
CC(C)c1ccc(C(O)P(=O)(OC2CCCCC2)OC2CCCCC2)cc1 (configuration not stated),21µM*,?,1%,0%,?,/,/,/,/,/,/,/
CC1CCC(NC(=O)CN2C(=O)NC(C)(C)C2=O)CC1 (configuration not stated),-1%,/,/,23%,-8%,71%,/,/,/,/,-17%,-3%
COc1ccc(-c2nc(-c3cccs3)c(-c3cccs3)[nH]2)cc1OC,17%,-2%,?,21µM*,-2%,/,/,/,/,/,/,/
Cc1ccccc1NC(=O)CSc1nc2ccccc2o1,-4%,3%,?,?,-3%,64%,/,/,/,/,?,-6%
COCCn1c(C(C)C)nc2oc3ccccc3c(=O)c2c1=O,10%,-10%,-2%,1.4µM*,-5%,/,5%,11%,10%,8%,12%,/
COC(=O)[C@@H](O)CC[C@@H](C)Cc1c(OC)c(OC)c(C)c(OC)c1OC,/,0%,4%,/,/,/,/,/,/,/,/,/
CCCCSc1nc2ccc(Nc3nc(N4CCOCC4)nc(N4CCOCC4)n3)cc2s1,?,-1%,38%,16µM*,1%,5%,13µM*,?,?,0%,-10%,-6%
Cc1cc(=O)oc2cc(NC(=O)c3ccc(OC(F)F)cc3)ccc12,1%,-15%,0%,?,?,/,/,/,/,/,-2%,/
COc1ccc(/C=N/NC(=O)c2ccoc2C)cc1CN1CCN(c2ccc(F)cc2)CC1,-12%,-16%,-8%,2.6µM*,-3%,/,2.5µM*,-10%,?,-1%,?,/
